Compound activity (PubChem)
Shown are actives, neighbours in structure and some others; about 17% of the full set was active somewhere.
TDP1 inh = blocks human tyrosyl-DNA phosphodiesterase 1 | AID 485290 | Q9NUW8 | Potency, µM (titrated, usually from 130 µM), usual class: inhibitors | recombinant TDP1, AlphaScreen DNA substrate cleavage | actives 0.28% (n = 350,000); further: nearly all actives have a fitted effect of over 40% in size
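E. coli-derived human Tdp1, 1 nM final. Cpd preinc 15 min RT; substrate 15 nM final, 5 min RT; AS bead mix 10 ug/ml final, 10 min RT. Signal loss = tyrosine-FITC cleavage. No-enzyme wells = max signal.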
TDP1 cell noCPT = qHTS for Inhibitors of human tyrosyl-DNA phosphodiesterase 1 (TDP1): qHTS in cells in absence of CPT; AID 686978, 2013; DT40 Tdp1-/- hTDP1 cells, no CPT, ATP luminescence, 48 h; actives 15% (n = 420,000); Potency, µM (highest dose often 46.2 µM), hits mostly inhibitors; further: nearly all actives have a fitted effect of over 55% in size
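Chicken DT40 Tdp1-/- cells stably complemented with human TDP1 were seeded at 400 cells/well with DMSO in place of 20 nM camptothecin. After compound pinning, cells grew at least 48 hr at 37 °C; viability read by CellTiter-Glo luminescence.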
DT40 TDP1 CPT = DT40-hTDP1 cell growth loss with CPT; chicken DT40 Tdp1-/-;hTDP1 cells + 20 nM CPT, ATP luminescence, 48 h; Potency, µM (top dose mostly 46.2 µM), most hits filed as inhibitors; actives 12% (n = 420,000); AID 686979; further: nearly all actives have a fitted effect of over 55% in size
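Cell growth measured by CellTiter-Glo luminescence after a minimum 48 h, 37 C compound exposure with 20 nM CPT in Tdp1-knockout DT40 cells stably expressing hTDP1, seeded 400/well; qHTS titration format.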
ClpP mod = qHTS Assay for Activators of ClpP. Potency, µM (doses to about 57.5 µM). purified B. subtilis ClpP, FRET peptide cleavage, 20 min. actives 1.9% (n = 340,000); active means well fitted falling curve with a large enough effect; inconclusive means small, poorly fitted or top-dose-only effect; inactive means no such curve, though single readings can be large or run the other way; further: the source files actives as falling curves though it sought activators and does not explain the sign; nearly all actives have a fitted effect of over 65% in size
Target sequence (P80244 whole entry, looked up): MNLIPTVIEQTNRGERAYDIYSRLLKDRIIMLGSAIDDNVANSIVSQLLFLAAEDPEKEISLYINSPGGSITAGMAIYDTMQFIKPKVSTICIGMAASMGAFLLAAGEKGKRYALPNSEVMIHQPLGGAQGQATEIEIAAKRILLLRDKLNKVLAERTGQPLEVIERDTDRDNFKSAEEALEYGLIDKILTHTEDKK
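Buffer: 100 mM Tris/HCl pH8, 100 mM KCl, 0.05% low protease BSA, 2.5% glycerol, 0.01% Tween-20. ClpP 10 microg/mL final; 20 min RT; delta FRET normalized to ADEP and DMSO controls.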
Hits are given with their value; . = inactive; ? = inconclusive; / = no result shown; [ ] = remark or other dose. Unless noted, the call rests on the fitted dose curve; in most records, active means well fitted curve in the direction sought with a large enough effect; inconclusive means small, poorly fitted or top-dose-only effect, or another doubt; inactive means no such curve, though single readings can be large; an effect the other way counts as inactive or inconclusive.

SMILES	TDP1 inh	TDP1 cell noCPT	DT40 TDP1 CPT	ClpP mod
COc1ccc(N2CCc3c(C)nc4c(OC)cc(OC)cc4c32)c(OC)c1	.	5.2µM	6.5µM	.
Cc1cc(=O)n(C(C)Cc2ccccc2)n1C(C)Cc1ccccc1 (centres undefined)	/	.	?	32µM
O=c1[nH]c(C2CCN(S(=O)(=O)Cc3ccccc3)CC2)nc2c1nnn2Cc1cccc(Cl)c1	/	18.4µM	16.4µM	/
CC(C)CNC(=O)c1cn(C2CCN(Cc3nc4ccccc4s3)CC2)nn1	/	.	.	/
C=CCn1c(SCc2ccc(C(=O)Nc3ccccc3)cc2)nnc1-c1ccccc1	.	?	18µM	.
O=C(NCC(=O)N1CCN(C(c2ccccc2)c2ccccc2)CC1)c1ccc(Br)o1	.	?	?	.
CCCN(CCC)CCNC(=O)CN1C(=O)COc2ccc(S(=O)(=O)N3CCC(C)CC3)cc21	.	/	/	.
Cc1ccc(CNCc2ccccc2Cl)s1	.	/	/	.
COc1cc(CC(=O)Nc2ccc3c(c2)CCC3)cc(OC)c1OC	.	12µM	9.2µM	.
O=C(COC(=O)c1ccccc1NC(=O)c1ccccc1)c1cccc([N+](=O)[O-])c1	.	.	.	.
C=CCc1ccccc1OCCSc1nc(-c2ccccc2F)nc2cc(=O)[nH]n12	?	21µM	16µM	.
C/C(=N\NC(=S)NC1CCCCC1)c1cccc(C(F)(F)F)c1	/	23.1µM	20.6µM	.
COc1cccc([C@@H]2Oc3ccc(Br)cc3C(=O)[C@H]2OC(=O)Nc2ccc(C)c(Br)c2)c1	.	/	/	/
C[C@H](CO)N1C[C@H](C)[C@@H](CN(C)C(=O)Nc2ccc(C(F)(F)F)cc2)Oc2c(NC(=O)Nc3ccc4c(c3)OCO4)cccc2C1=O	.	18µM	?	.
O=C(NCc1ccccc1)C1Cc2c(-c3ccc4c(c3)OCO4)ccnc2O1 (centres undefined)	/	0.73µM	0.58µM	.
CCC1CN(C(=O)N2CCC(C(=O)NCCc3ccc(Cl)cc3)CC2)c2ccccc2O1 (centres undefined)	.	15µM	16µM	.
COc1ccc(CNC(=O)COC(=O)CC2CC3CCC2C3)cc1OC (centres undefined)	.	?	.	.
CCCc1nc2ccccc2c(=O)n1/N=C/c1ccccc1O	.	.	?	.
CCOC(=O)C1CCCN(C(=S)NC2CCCC2)C1 (centres undefined)	.	.	.	/
COc1cccc(C2=CC(c3ccccc3F)n3ncc(C(=O)Nc4ccc(C)cc4)c3N2)c1 (centres undefined)	.	16µM	?	.
CN(C)c1ncc2nc(-c3cccs3)c(=O)n(CCC#N)c2n1	/	.	.	/
Cn1c(SCC(=O)N/N=C/c2ccccn2)nnc1-c1ccccc1	.	.	.	/
CC(=C/C=C/C(C)=C/C=C/C=C(C)/C=C/C=C(C)/C=C/C(=O)O)/C=C/C(=O)O	.	/	/	/
COCCn1cc(C(=O)NCc2cccs2)c2c3ccccc3n(C)c2c1=O	.	.	.	20µM
O=C(C[n+]1cccc(C(=O)Nc2ccccc2)c1)c1ccc(Cl)cc1	/	16.4µM	?	.
SMILES	TDP1 inh	TDP1 cell noCPT	DT40 TDP1 CPT	ClpP mod
COc1ccc(O[C@H]2C=C[C@@H](c3ccccc3)O[C@@H]2CO/N=C(\C)CCN2CCCc3nc(C)c(C)cc32)cc1	.[21 µM]	/	/	/
Cc1ccc(C(=O)NC(=S)NNC(=O)COc2ccc([N+](=O)[O-])cc2)cc1	.	15µM	?	.
Cc1ccc(S(=O)(=O)NC(C)CCc2ccccc2)cc1 (centres undefined)	.	.	?	.
CCOC(=O)C1(Cc2ccccc2Cl)CCN(C(=O)CCn2ccnc2C)CC1	.	.	.	.
Cc1ccc(N2C(=O)[C@@H]3CSC(c4ccc(Cl)cc4)N3C2=O)cc1 (some centres undefined)	.	.	.	.
Nc1cc(N)c(OCC(F)(F)F)cc1OCC(F)(F)F	.	9.2µM	2.59µM	.
O=C(c1ccc2c(c1)N(Cc1ccccc1F)C(=O)c1ccccc1S2(=O)=O)N1CCN(c2ccccn2)CC1	.	20.6µM	25.9µM	.
CCCOc1ccc(C(=O)Nc2ccc3c(c2)OCCO3)cc1	.	.	.	/
O=C(Nc1cccc(F)c1)C1CCN(c2nc3ccccc3[nH]2)CC1	.	?	23µM	.
CCOC(=O)c1cc(C(=O)OCC)c2ccccn2c1=O	.	18µM	?	?
CCc1nc2ccc(C(=O)N3CCN(C(=O)c4ccco4)CC3)cn2c1N(C)Cc1cccs1	/	?	?	.
CC(=O)Nc1cccc(NC(=O)c2c(-c3ccccc3)c(-c3ccccc3)nn(C)c2=O)c1	.	.	?	.
S=Cc1ccc(/C=C/c2ccnc3ccccc23)cc1	/	?	?	.
O=c1c(S(=O)(=O)c2ccccc2)cn(Cc2ccccc2)c2cc(N3CCCC3)c(F)cc12	.	.	.	.
Cc1c(C(=O)N2CCN(c3ccccn3)CC2)cccc1[N+](=O)[O-]	.	.	.	.
Cc1nnc(NC(=O)CSCc2cc(=O)c3ccc(C)c(C)c3[nH]2)s1	.	?	.	.
O=C(CN1C(=O)COc2ccc(S(=O)(=O)N3CCCC3)cc21)Nc1cccc(F)c1	.	?	?	.
COc1ccc(Cl)cc1NC(=O)CN(C)CC(=O)Nc1cccc(S(=O)(=O)N2CCCC2)c1	.	?	23.1µM	.
C[C@@H](NC(=O)c1[nH]cnc1C(=O)Nc1ccon1)c1ccccc1	.	?	16µM	.
COc1ccc(CNC(=O)c2cc3c(=O)n(Cc4ccc(OC)cc4)ccc3nc2C)cc1	.	?	?	.
Cc1cccc(-n2ncc3c(NCc4ccccc4)ncnc32)c1	.	6.51µM	4.61µM	.
CC(C)[C@H](NS(=O)(=O)c1cccc(Cl)c1)C(=O)OCC(=O)NC(=O)CN1CCCC1=O	25.1µM	.	.	.
CCN(CC)C1CCCCC1NS(=O)(=O)c1ccc(Cl)cc1 (centres undefined)	.	.	.	.
COC(=O)CCC(=O)N1CCC(CCC(=O)NCc2ccc(F)cc2)CC1	/	.	.	.
